Results published in publication PMC10163288.
These entries were drawn from the full list. How many sequences the whole screen found active is unknown.

B1: il2ra_site2_2erj_normal_mot_HHH_b1_08185_000000063_0001_41_55_H_._HHH_b1_04971_af2_0001_0000600015_0000001_0 (protein)
chain: SSSSSDSAEEALELAKEAYEKGDRSEVELILRYLELSLEDANDPRVEEAYELVEELLEELSSSSS
B2: il2ra_site2_3nfp_normal_mot_HHH_b1_01086_000000225_0001_20_36_H_._HHH_b2_03611_0001_0000300035_0000001_0 (protein)
chain: SSSSSEAEEELERLLRELEELLKRDPEEAHRLSARALNLAYEARDFEIFARLADISFALASSSSS
B3: il2ra_site1_3nfp_sap_16_mot_5dea99290cf7e133ebc5b763b21a7a39_0001_000000141_0001_34_49_H_._ems_3hC_617_0002_0001_0000300017_0000001_0_0001 (protein)
chain: NDKIAERLVRQAVEQNSPRILKKILEDLERVLGDPEEARERLRELLELVLGDPEEVERLLELAEE
B4: il2ra_site1_3nfp_sap_8_mot_93ec910cbd4ebb8dd092c1ac1e61ab37_0001_1_af2_000000101_0001_16_31_H_._22fa1065b69cf192845a0250a7ccff51_0001_1_0001_0000400021_0000001_ … (protein)
chain: SSSSDSVEWLQEMIERAFENNDRRQLRVLIKILEKAAEQFGDPEVEKLLEEAERLLEELNSSSSS
B5: il2ra_site1_3nfp_normal_mot_HHH_b2_04366_af2_000000103_0001_1_19_H_._d3e5e791db42274430e6ef9f54efc4f5_0001_af2_0001_0000100007_0000001_0_af2pred_0001_af2pred_sw … (protein)
chain: SAKEISELLREAARKDPEVSELLWEALRLFVKNEEEALRLLEELLKELGDPLVEEVLRLLEELAK
B6: il2ra_site1_1z92_sap_8_mot_a31c9f16200a66e5ad31ddff700483a3_0001_1_000000069_0001_19_32_H_._HHH_b1_03395_0001_0000300021_0000001_0_0001_af2pred_0001_af2pred_1 (protein)
chain: PEELAEEARELLENGNPEEARKVLEKLAKELGTEEAFKLDLERAERFTGNPEVALKALIAALARH
B7: il2ra_site2_2erj_normal_mot_HHH_b1_06697_000000025_0001_41_54_H_._HHH_b2_03722_0001_0000300007_0000001_0_af2pred_0001_1_af2pred_swapped (protein)
chain: SSSSSDKEEVEERVREILEEAEQVRDPREALKILEKADRLASENNNEEALELIHEVLQRLSSSSS
B8: il2ra_site2_3nfp_sap_15_mot_HHH_b1_07089_af2_000000257_0001_1_17_H_._51cc31007119fa75359d0ea3f4aa2c22_0001_1_0001_0000100009_0000001_0_0001 (protein)
chain: SSSSSAAEDSVHVLKRELEELGDRESIEELERLLEEIKEHNDPRLLLELYALLLRLYEESSSSSS
B9: il2ra_site1_1z92_sap_21_mot_35b94aac26684153dbcc4bf06a514b74_0001_1_000000068_0001_35_49_H_._HEEHE_2006_af2_0001_0000400023_0000001_0_0001_af2pred_0001_af2pred (protein)
chain: SSSSDEEEAAEEIVREVVEKLGLSEEDREALERDAEQSLRRGISERSVKQALEKAAKRERSSSSS
B10: il2ra_site1_1z92_sap_11_mot_HHH_b2_00249_af2_000000052_0001_39_52_H_._HHH_b2_00616_af2_0001_0000400013_0000001_1_0001_af2pred_0001_af2pred (protein)
chain: SSSSSEKRKEALELFEEANELFKRGNDEEAQELLRRALELAEEAGNRVLARAIEQALEDAESSSS
B11: il2ra_site2_2erj_sap_22_mot_HHH_b2_08130_000000073_0001_1_17_H_._HHH_b1_02674_0001_0000300003_0000001_0_0001 (protein)
chain: SSSSDVEELLEEIEELLRRGDREEAERLLHEAAELAFERNDFELFTEVVEVAHEIDRLRVSSSSS
B12: il2ra_site2_3nfp_normal_mot_HHH_b1_01086_000000225_0001_20_36_H_._HHH_b1_01202_0001_0000300006_0000001_0_af2pred_0001_af2pred_swapped (protein)
chain: SSSSDHERFALRAALLEIEVAIEAGDEKKVEKLIERLEILIKRLNDEEMEELLRKLKEELSSSSS
B13: il2ra_site2_3nfp_normal_mot_HHH_b1_00660_af2_000000090_0001_40_57_H_._HHH_b1_07775_af2_0001_0000100002_0000001_1 (protein)
chain: SSSSDEELEEEVEKLLEEAKKIEDKFEAFALVLRAREIAERLGDEELKQLVARVALEIYESSSSS
B14: il2ra_site1_3nfp_normal_mot_eb5a5eebac1e5153f932cc6c3f4b2787_0001_af2_000000065_0001_18_33_H_._31bff7180b20e3ed47766ceefd9934be_0001_af2_0001_0000200025_0000001 … (protein)
chain: DEEKELAELIAEAVEKNDPELLEEVVQELLKKLGDPKEASRLFEELLRKAGLSPEEIYLAMELVV
B15: il2ra_site2_2erj_normal_mot_HHH_b1_04373_af2_000000118_0001_18_33_H_._HHH_b1_02368_af2_0001_0000200015_0000001_0 (protein)
chain: SSSSDEELREEVEELLERAREAYEEGDLELVYELAVEAAHFAARNQDEELLELILEVVERLSSSS
B16: il2ra_site1_1z92_normal_mot_HHH_b1_03515_000000289_0001_1_19_H_._HHH_b2_07175_0001_0000100001_0000001_0 (protein)
chain: SSSSDRLERAAEIIVRVAVEANGLSEEQEKELEELARELVERGLDPLEIIKLLDRLAAELSSSSS
B17: il2ra_site2_2erj_sap_28_mot_HHH_b1_06697_000000025_0001_41_54_H_._HHH_b1_07674_0001_0001200015_0000001_1_0001 (protein)
chain: SSSSSDVKEAYEEIAELLARAAHIKDPEEVRKLLEEAERLAEENNDPFARKYVEFARRDFSSSSS
B18: il2ra_site1_1z92_normal_mot_HHH_b2_01902_af2_000000252_0001_25_40_H_._HHH_b1_06549_af2_0001_0000100014_0000001_0_af2pred_dldesign_0_af2pred (protein)
chain: SSSSSPLERAARQYVDAIKEIAGLSDEQYAELLAEAERLAAAGVPVRDIAKALDKRAAELLSSSS
B19: il2ra_site2_3nfp_normal_mot_HHH_b2_00429_000000100_0001_21_37_H_._HHH_b1_08311_0001_0000300035_0000001_0 (protein)
chain: SSSSDEEVERLIEEAEELLRNGNPEEAKRVISRATDLAYEAGDHRLFALLVDLVAVVAHLLSSSS
B20: il2ra_site2_3nfp_normal_mot_HHH_b2_04451_000000238_0001_21_37_H_._HHH_b2_06904_0001_0000300014_0000001_0 (protein)
chain: SSSSSSDEEEIEELLELVEKIDDQLERLQVLLEASKLAAELGDEELAREVLRLFAEIQSSSSSSS
B21: il2ra_site1_3nfp_normal_mot_0eddeacbb14b769e73e254714f31e2f9_0001_af2_000000052_0001_37_51_H_._HHH_b1_00975_af2_0002_0000100004_0000001_0 (protein)
chain: SSSSSDEEELRERVEELLEEAKHVSEEEASRLIEEAYRLVQENGNQELADLIYRVMREMISSSSS
B22: il2ra_site2_3nfp_sap_4_mot_HHH_b2_00168_000000180_0001_1_21_H_._HHH_b2_05578_af2_0001_0000500013_0000001_0_0001 (protein)
chain: SSSSDDVEEYLRAALALAREAIKQGDEELAEKILEMIRKAAEDAKDEEALEEAEELLKLVGSSSS
B23: il2ra_site2_3nfp_normal_mot_HHH_b2_06150_000000217_0001_39_53_H_._HHH_b1_03322_0001_0000100005_0000001_0 (protein)
chain: SSSSDIEERIEELLEEAKELIENGDPERAQEVLQEATHLAYEIRNSELFMRVAELLYLLRSSSSS
B24: il2ra_site1_3nfp_sap_8_mot_HHH_b1_04221_000000040_0001_40_56_H_._16d56542c9725820401ab7c11c235cbe_0001_0001_0000300014_0000001_0_0001 (protein)
chain: SSSSNEAAREATELMREIRRLLKEGNPEEARKLLEELEELAERNNDPVLKWLVRQFEESINSSSS
B25: il2ra_site1_1z92_sap_8_mot_a31c9f16200a66e5ad31ddff700483a3_0001_1_000000069_0001_19_32_H_._HHH_b1_08052_0001_0000300018_0000001_0_0001_af2pred_0001_af2pred (protein)
chain: SSSSEESLRRLAERLVEDAAKLADLSEEQKEELEELAEELIKRGVDPHEIAKELERLADELSSSS
B26: il2ra_site2_3nfp_normal_mot_HHH_b2_00429_000000100_0001_21_37_H_._HHH_b2_03374_0001_0000300044_0000001_0_af2pred_0001_1_af2pred_swapped (protein)
chain: SSSSNHEEFALRAALISLKLAVEAGNEELVRRLYEDAERAAKNANDPEVLEELERVFEEFHSSSS
B27: il2ra_site2_2erj_sap_17_mot_HHH_b2_05720_000000165_0001_1_18_H_._HHH_b2_07625_af2_0001_0000700024_0000001_0_0001 (protein)
chain: SSSSSDEEEREAERITEEIEERIDDPEERLREFFRVAVELLREGDPRTAHILLRLAQEGSSSSSS
B28: il2ra_site2_2erj_sap_24_mot_4428453eb85d3cbdb794fa6b82d21c19_0001_000000044_0001_14_30_H_._HHH_b2_00328_0001_0000300019_0000001_0_0001 (protein)
chain: SSSSDELHRLYELANEILHALSRGDEELVEELLEELEKLAEEADSRVAKENVEALRKHLDSSSSS
B29: il2ra_site1_2b5i_normal_mot_f5ff40796168375b462bec8614a1db4a_0001_1_000000138_0001_53_65_H_._HHH_b1_04161_0001_0000400021_0000001_0_af2pred_dldesign_0_af2pred (protein)
chain: SSSSSLRELVEEIIAEVKRLVAEGKLEEARKLAILALRLARKAEDPELVARVEALLETLESSSSS
B30: il2ra_site2_3nfp_normal_mot_HHH_b2_06150_000000217_0001_39_53_H_._HHH_b2_05434_af2_0001_0000100005_0000001_0 (protein)
chain: SSSSDEEEVEKLLKKAEELRERGNPEEARKLLREATQIAYERRDSELFFLVAEVLFEVLLSSSSS
B31: il2ra_site1_1z92_normal_mot_HHH_b2_00827_000000099_0001_20_37_H_._HHH_eva_0327_af2_0001_0000100007_0000001_0 (protein)
chain: SSEEELEELVEKIREVAEEKGDERLRRALERARFVLRELELGANSERAREIAEEAIKALYKTVVS
B32: il2ra_site1_3nfp_normal_mot_HHH_b1_04049_af2_000000244_0001_42_55_H_._HHH_b1_01786_0001_0000400012_0000001_0_af2pred_0001_af2pred (protein)
chain: SSSSDDKKRIQKLLREIMRLSKEGDEEEAEKLLEEVEELAREAGDPVAELLVELLKKILNSSSSS
B33: il2ra_site1_1z92_normal_mot_1581cc1c700002558836ca695aafbf97_0001_1_af2_000000099_0001_17_32_H_._HHH_b2_05050_0001_0000200017_0000001_0_af2pred_0001_af2pred (protein)
chain: SSSSDEEVERLVEELVEEFNLSEEEEKELRRIARSAEELGADPELVKKALEHFVEFLKRKGSSSS
B34: il2ra_site1_1z92_normal_mot_HHH_b1_04604_af2_000000029_0001_42_56_H_._HHH_b2_03915_0001_0000100005_0000001_0_af2pred_0001_af2pred (protein)
chain: SSSSDAELAAEADELLAEGNPEKVEEVLEEIRRAAEERDSRRLKEILENLEEELRELEEESSSSS
B35: il2ra_site1_2b5i_sap_12_mot_HHH_b2_04463_af2_000000056_0001_43_55_H_._HHH_b2_02114_af2_0001_0000100003_0000001_1_0001 (protein)
chain: SSSSNEAAREARELMEKLDEAFRRGDEELLEELLEEIEEFLKEQDDKFLRLAMEQVREELSSSSS
B36: il2ra_site2_3nfp_normal_mot_HHH_b1_03557_000000106_0001_41_55_H_._HHH_b2_00561_0001_0000400025_0000001_0_af2pred_0001_1_af2pred_swapped (protein)
chain: SSSSSDEEREEVEELLEEAEHIEDEREVFIVLVEAFFLALELRDPELERLVREFLKEFRSSSSSS
B37: il2ra_site1_1z92_normal_mot_HHH_b1_03515_000000289_0001_1_19_H_._HHH_b1_01554_af2_0001_0000200013_0000001_0 (protein)
chain: SSSSSSEHAARAIVKVLVRVARLSEEQEKELQELAEELVKRGYSLLEIIKILDRVAVELSSSSSS

biological target: il2ra, P01589; assay: yeast display titration
Sequence (P01589 whole entry): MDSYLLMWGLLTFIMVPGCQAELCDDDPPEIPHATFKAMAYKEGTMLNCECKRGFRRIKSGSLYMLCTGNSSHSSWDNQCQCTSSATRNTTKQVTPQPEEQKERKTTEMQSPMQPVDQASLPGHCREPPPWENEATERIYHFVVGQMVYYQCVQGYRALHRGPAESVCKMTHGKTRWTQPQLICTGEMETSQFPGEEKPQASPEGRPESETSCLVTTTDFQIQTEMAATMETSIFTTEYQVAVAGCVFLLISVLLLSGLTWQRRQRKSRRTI

Apparent Kd, inactive:
B1 no binding seen
B2 no binding seen
B3 no binding seen
B4 no binding seen
B5 no binding seen
B6 no binding seen
B7 no binding seen
B8 no binding seen
B9 no binding seen
B10 no binding seen
B11 no binding seen
B12 no binding seen
B13 no binding seen
B14 no binding seen
B15 no binding seen
B16 no binding seen
B17 no binding seen
B18 no binding seen
B19 no binding seen
B20 no binding seen
B21 no binding seen
B22 no binding seen
B23 no binding seen
B24 no binding seen
B25 no binding seen
B26 no binding seen
B27 no binding seen
B28 no binding seen
B29 no binding seen
B30 no binding seen
B31 no binding seen
B32 no binding seen
B33 no binding seen
B34 no binding seen
B35 no binding seen
B36 no binding seen
B37 no binding seen
